GLD-1 TGE inh = GLD-1-TGE RNA interaction inhibition (C. elegans); Q17339; purified GLD-1 + fluorescein TGE RNA, fluorescence polarization; inhibition, % at 5.96 µM; 320,000 tested, 0.44% active; AID 2280;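 active means percent inhibition above a per-plate cutoff, the plate mean of test compounds plus 3 SD, cut at about 30% in these data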;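 further: 0% = DMSO wells with GLD-1 and probe and 100% = wells lacking GLD-1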
Target sequence (Q17339 whole entry, looked up): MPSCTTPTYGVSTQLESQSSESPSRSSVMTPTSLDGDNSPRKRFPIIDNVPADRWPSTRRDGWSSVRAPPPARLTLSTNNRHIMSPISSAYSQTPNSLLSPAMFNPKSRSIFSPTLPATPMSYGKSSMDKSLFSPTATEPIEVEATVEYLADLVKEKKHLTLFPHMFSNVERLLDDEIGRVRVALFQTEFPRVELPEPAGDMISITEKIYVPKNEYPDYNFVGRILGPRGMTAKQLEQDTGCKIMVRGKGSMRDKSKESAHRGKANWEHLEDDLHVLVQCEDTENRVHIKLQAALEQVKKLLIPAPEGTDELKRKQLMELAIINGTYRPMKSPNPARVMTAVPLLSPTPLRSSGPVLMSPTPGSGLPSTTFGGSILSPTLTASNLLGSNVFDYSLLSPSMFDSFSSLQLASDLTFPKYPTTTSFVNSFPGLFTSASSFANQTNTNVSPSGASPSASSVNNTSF
MEX-5 binding = C. elegans MEX-5 TCR-2 RNA binding activity; Q9XUB2; MEX-5/FITC-TCR2 RNA binding, fluorescence polarization; hits give low values; activity score (negative = inhibition of binding), % at 10 µM; 300,000 tested, 0.38% active;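 active means inhibition past about -25% in most replicates, and total fluorescence under double the plate's negative control median, limit read from the data; inconclusive means replicates evenly split on the limit, or fluorescence at least double controls; inactive means too little inhibition in most replicates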;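 further: 0% = DMSO and -100% = 5 µM competing unlabeled TCR2 RNA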
EBV gp42 inh = inhibitors of Epstein-Barr virus glycoprotein 42; AID 1085; inhibition, % (tested at 21.74 µM); 220,000 tested, 0.42% active; Q1HVG2; Fluorescence polarization binding assay, mP read-out; in the data active means inhibition above about 50%
Bcl-xL primary = Bcl-xL (human) inhibition. GST-Bcl-xL / FITC-Bim BH3 peptide fluorescence polarization. inhibition, % at 10.9 µM. 320,000 tested, 0.7% active. AID 2129;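 active means inhibition above the mean of all tested compounds plus 3 SD, cutoff set per campaign, cut at about 30% in these data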;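 further: 0% = DMSO wells and 100% = unlabeled Bim-BH3 peptide competitor; inhibitors lower millipolarization by displacing the labeled peptide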
Target sequence (Q07817 whole entry, looked up): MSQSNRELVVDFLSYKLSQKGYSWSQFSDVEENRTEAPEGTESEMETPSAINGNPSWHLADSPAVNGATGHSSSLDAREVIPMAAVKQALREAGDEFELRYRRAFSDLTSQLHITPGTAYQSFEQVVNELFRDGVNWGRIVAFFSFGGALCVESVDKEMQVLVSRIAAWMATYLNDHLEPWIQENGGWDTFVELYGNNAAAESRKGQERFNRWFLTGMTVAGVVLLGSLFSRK
E coli Lon inh = inhibitors of E. coli Lon protease. inhibition, % at 7.94 µM. P0A9M0. AID 602123. 360,000 tested, 0.42% active. purified E. coli Lon protease, fluorescence polarization; in the data active means inhibition above about 13%, passing the limit was not always enough;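 further: 0% = enzyme with probe and DMSO and 100% = no enzyme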
* = called active by the depositor; ? = inconclusive; nt = no result shown. A selection: hits, their analogues and other compounds. The true share with any hit is near 1.3%.

SMILES | GLD-1 TGE inh | MEX-5 binding | EBV gp42 inh | Bcl-xL primary | E coli Lon inh
C[C@@H]1CN([C@H](C)CO)C(=O)CCCn2cc(nn2)CO[C@H]1CN(C)C(=O)Oc1cccc2ccccc12 | nt | nt | nt | nt | 5
Cc1ccc(N2C(=O)NC(=O)/C(=C\c3cc(C)n(-c4ccc(C(=O)O)cc4)c3C)C2=O)cc1 | -11 | -35* | nt | 2 | -26
CCN(CC)C(=O)Cn1cc(/C=C2\C(=O)NC(=O)N(c3ccccc3F)C2=O)c2ccccc21 | -20 | -64* | nt | -12 | -54
CN1C(=O)C(=Cc2cn(CC(=O)N3CCCCC3)c3ccccc23)C(=O)N(C)C1=O | -3 | -36* | nt | 0 | -12
CCOc1ccc(-n2c(O)c(/C=C3\C=Nc4ccccc43)c(=O)[nH]c2=O)cc1 | -23 | -13 | nt | 78* | -77
CN1CCN(c2ccc3c(c2)S(=O)(=O)c2ccccc2C3=O)CC1 | 8 | -2 | nt | 74* | -13
COc1cccc(C(c2nnnn2C(C)(C)C)N2CCC3(CC2)C(=O)NCN3c2ccccc2)c1OC (stereo unspecified) | nt | nt | nt | nt | 4
O=C1/C(=C/c2cc3c(cc2Cl)OCO3)N2CCC1CC2 | 54* | -1 | -16 | 4 | nt
CCOc1ccc(NC(=O)c2c(O)[nH]c(=O)[nH]c2=O)cc1 | 12 | -2 | nt | 5 | 0
COc1ccc2c(c1O)-c1c(OC)c(OC)cc3c1[C@H](C2)N(C)CC3 | -1 | nt | nt | 8 | -3
COC1/C=C/C=C(\C)Cc2cc(O)c(Cl)c(c2)N(C)C(=O)CC(OC(=O)C(C)C)C2(C)OC2C(C)C2CC1(O)NC(=O)O2 (stereo unspecified) | nt | nt | nt | nt | -5
Cc1ccccc1-n1c(O)c(/C=N/NC(=O)c2ccccc2O)c(=O)[nH]c1=S | -5 | -29* | -15 | 6 | -11
CCCN1CCc2cccc3c2[C@H]1Cc1ccc(O)c(O)c1-3 | 15 | -84* | nt | 32* | 12
Cn1cccc1/C=C1\C(=O)NC(=O)N(Cc2ccco2)C1=O | nt | -7 | 4 | nt | -44
O=C(COC(=O)c1cc(Br)cc(Br)c1O)NC12CC3CC(CC(C3)C1)C2 | nt | nt | nt | nt | -1
C[C@]12CC[C@@H](O)C[C@@H]1CC[C@@H]1[C@@H]2CC[C@]2(C)C(=O)[C@H](O)C[C@@H]12 | nt | nt | nt | nt | 0
CCOC(=O)[C@]12Cc3cc(C)ccc3[C@H]1N(Cc1ccccc1)C(=O)c1cc(OC)ccc12 | nt | nt | nt | nt | 3
CCCCCCn1c(O)c(C=Nc2ccccc2N2CCOCC2)c(=O)[nH]c1=S | -3 | -31* | -53 | 0 | 0
C=C(C)[C@@H]1[C@H]2OC(=O)[C@H]1[C@]1(O)C[C@H]3O[C@]34C(=O)O[C@H]2[C@]14C | nt | nt | nt | nt | -9
COc1ccc(CCn2c(O)c(C=Nc3ccc(F)cc3)c(=O)[nH]c2=O)cc1OC | 7 | -1 | -18 | 4 | -10
Fc1cccc(-c2ccc3c(c2)CN(c2cccc(Cl)c2)Cc2cnnn2-3)c1 | nt | nt | nt | nt | 3
Cc1cc(N2CCCC2)ccc1C=C(C#N)C#N | -70 | ? | 85* | 119* | -25
O=C1NC(=O)C2(Cc3ccccc3N3CCCC32)C(=O)N1 (stereo unspecified) | 19 | -12 | -7 | 37* | -2
CCOC(=O)c1cc2ccccc2n1C1CCN(Cc2ccccc2)CC1 | nt | nt | nt | nt | -5
O=C(O)Cn1cc(C=C2C(=O)NC(=O)NC2=O)c2ccccc21 | -3 | 3 | nt | 6 | -16
SMILES | GLD-1 TGE inh | MEX-5 binding | EBV gp42 inh | Bcl-xL primary | E coli Lon inh
CCOC(=O)c1ccc(NC(=O)c2c(O)[nH]c(=O)[nH]c2=O)cc1 | 5 | -4 | 77* | -4 | -7
COc1ccc(OC)c(N2C(=O)NC(=O)/C(=C/c3ccc([N+](=O)[O-])s3)C2=O)c1 | -2 | -42* | 1 | 26 | -7
CCN(CC)c1ccc(N=Cc2c(O)n(CCc3ccc(OC)c(OC)c3)c(=O)[nH]c2=O)cc1 | 3 | -4 | 83* | 3 | -10
CN(Cc1cccc(-c2ccncc2)c1)C(=O)Oc1ccccc1Cc1ccccc1 | nt | nt | nt | nt | -6
COc1ccc(P2(=O)Nc3ccccc3N2)cc1 | 15 | -36* | 24 | 62* | -37
COc1ccc(OC)c(-n2c(O)c(/C=C3\C=Nc4ccccc43)c(=O)[nH]c2=O)c1 | -25 | -5 | nt | -4 | -73
Cc1cc(N2CCCCC2)ccc1C=C1C(=O)N(C)C(=S)N(C)C1=O | -9 | 3 | -23 | -14 | -11
O=C(O)CCC(=O)NCCC1=c2ccccc2=N/C1=C\c1c(O)n(Cc2ccc(F)cc2)c(=S)[nH]c1=O | 5 | -1 | 82* | 7 | -5
C#C[C@]1(O)CC[C@H]2[C@@H]3CCC4=Cc5nc6nc7ccccc7n6cc5C[C@]4(C)[C@H]3CC[C@@]21C | 16 | nt | nt | 51* | -39
CCc1ccc(N2C(=O)NC(=O)/C(=C\c3cccn3CCOc3ccc(C(C)C)cc3)C2=O)cc1 | -2 | -36* | -3 | 5 | -14
O=C1NC(=S)N(c2ccc(F)cc2)C(=O)/C1=C/c1ccco1 | 1 | -94* | nt | 79* | nt
CCN1C(=O)NC(=O)/C(=C\c2cn(CC(=O)N3CCCCC3C)c3ccccc23)C1=O (stereo unspecified) | -6 | ? | nt | 105* | -37
O=C(N/N=C/c1c(O)n(-c2ccccc2)c(=S)[nH]c1=O)c1ccccc1 | 4 | -8 | -6 | 7 | 4
C#CC1(O)CCC2C3CCC4=C/C(=N/OCC(=O)NCC(=O)NC(C(=O)O)C(C)C)CC[C@]4(C)C3CC[C@@]21C (stereo partly specified) | nt | 1 | nt | nt | -4
Nc1c(C(=O)NCC2CCCO2)c2nc3ccccc3nc2n1Cc1ccco1 (stereo unspecified) | 35* | -1 | -4 | 57* | -41
CCn1nc(-c2ccccc2)nc2c(=O)n(C)c(=O)nc1-2 | 128* | ? | 98* | 136* | 83*
CCCCn1c(O)c(/C=N/N2CCOCC2)c(=O)[nH]c1=S | 0 | -4 | -11 | -2 | 3
COc1ccc(OC)c(N2C(=O)/C(=C/c3ccco3)C(=O)NC2=S)c1 | 10 | -2 | nt | 80* | nt
COc1ccc(/C=C2/C(=O)NC(=O)N(Cc3ccco3)C2=O)cc1 | -26 | -81* | 36 | -5 | nt
O=C1NC(=O)N(c2ccccc2)C(=O)/C1=C/C=C/c1ccco1 | 12 | 0 | -178 | 14 | -68
O=C(N/N=C/c1c(O)n(C2CC2)c(=S)[nH]c1=O)c1ccccc1O | 0 | -60* | 0 | 6 | 2
COc1ccc(N2C(=O)/C(=C/c3ccc(C)o3)C(=O)NC2=S)cc1 | nt | -7 | nt | nt | -22
COc1ccccc1-n1c(O)c(/C=C2\C=Nc3ccccc32)c(=O)[nH]c1=O | -19 | -35* | nt | -11 | -69
Cc1ccc2c(c1)Oc1ccccc1N=C2 | nt | nt | nt | nt | 8
CCOC(=O)[C@]1(C#N)[C@@H]2C=CC(C(C)=O)=CN2[C@@H](C(N)=O)[C@@H]1c1ccsc1 | 54* | -53* | 71* | 88* | -9
CCN1C(=O)/C(=C\c2ccc([N+](=O)[O-])s2)C(=O)NC1=S | nt | nt | 1 | nt | nt
CN1C(=O)/C(=C/C=C/c2ccco2)C(=O)NC1=S | -8 | -80* | -17 | 16 | -94

Source: PubChem BioAssay (several laboratories)
